# Measured values as given in the OligoGym collection.
# Target: PPM1E
# Assay: pooled miR-30 sensor sort-seq; sequence = guide strand
# Details: shRNA
# Also: reference of the scale not given here.
row,Sequence,sensor-assay potency score (higher = more potent)
1,TTTGGATTAAACCTGAATCTGT,-0.682
2,TAGTTCAACAGCTTGGCCCTTT,0.206
3,TTGCTTTCTTTGGTGCACCAGG,-0.843
4,TTGCTTGCTTCTATTTGTGTGA,-0.309
5,TACAGCTTTGTTCATGTCCCTC,-0.388
6,TATTTGTGTGAGATCTAGGTAG,0.201
7,TTACATTTAAGAATTGAGCCAT,0.639
8,TTTCTCACAAGCATAACCTGGG,0.732
9,TAGATTGAAAACACTGTACTTT,0.776
10,TATATTTGTAGAGCTGCTGCAG,0.13
11,TAAAACTTTGGATTAAACCTGA,-0.0256
12,TTTTAGATTGAAAACACTGTAC,0.00481

# Target: PPM1F
# Assay: as above
# Details: shRNA
row,Sequence,sensor-assay potency score (higher = more potent)
1,TCTGTCTGTAGCAGCTGTGAAA,-1.23
2,TATGACACAACAGGTCATCTTG,-0.621
3,TAAATTATATGACACAACAGGT,-0.732
4,TTATATGACACAACAGGTCATC,-0.681
5,AACATCTGGTCGGTGCGCCGGA,-0.815
6,TTAAATTATATGACACAACAGG,-0.831
7,TACCTCGCAGCATCCACGCCTC,-0.377
8,AAGGTCTGTCTGTAGCAGCTGT,-0.309
9,TCAAACACAGCAAAGTAGGCGC,-0.108
10,ATATCTGTAAATATGAACCCAC,-0.596
11,TTTCCTGAGAAACATCTGGTCG,-0.801
12,TTCTGGTCTGTGTGGCTCCATC,-1.7

# Target: PPM1J
# Assay: as above
# Details: shRNA
row,Sequence,sensor-assay potency score (higher = more potent)
1,TACTCCTGTAACACTCCTCCGA,-0.279
2,TAGCACATCATCTGGGCAGTGC,-0.403
3,TCTTTTTGTAGGCCCAGCCGGT,-1.16
4,TTGGATATAGCGGACATCCCTT,-0.328
5,TAGATCACAACCAGTGCACAGC,-0.65
6,TAGCAGGTAGATCACAACCAGT,-1.29
7,TCGATCTTTTTGTAGGCCCAGC,-1.4
8,TTCCGGACAATGATGGCCCTGC,0.189
9,AAGTATCTCTACCAGGTCCTTT,-0.98
10,TTGATGACCTCGGCGTAGCCTG,-0.901
11,ACAGTCAGTAGTGACATCCCAC,-0.629
12,TTCACTGCCTAGCAGCTCTGGT,-0.516

# Target: PPP1R13B
# Assay: as above
# Details: shRNA
row,Sequence,sensor-assay potency score (higher = more potent)
1,TTCCTTGGCAACCAACATCTGC,-1.09
2,TTCACTGATTCGCTTGTCCATC,-0.504
3,TTACATTTCTCTGAGTTCGTTG,-0.0932
4,TTTCTTCAGCTTGTTCTCCTGG,0.329
